# Data: PubChem BioAssay AID372 (MTDP, 2006)
# Hit rate of the full screen: of about 100,000 compounds, about 770 (0.77%) were called active. No stated cut-off is given here; in the data, active means inhibition above about 50%; inactive means the rest. Many of the other results were omitted from the sample, so actives are more common in it than they were.
# Biological target: Gag-Pol polyprotein (Human immunodeficiency virus type 1 group M subtype B (isolate HXB2)) (UniProt P04585)
# Experiment: RNase H inhibition, HIV 1 Gag Pol polyprotein, FRET biochemical assay, screening (AID 372)
# Details: HIV-1 RT RNase H, FRET RNA/DNA substrate fluorescence; at 10 µM; active compounds read high
row,Structure (SMILES),inhibition
1,Nc1ccc[n+](CC(=O)c2ccccc2)c1,2% (inactive)
2,O=C(Cc1ccccc1)Nc1ccc2nn(-c3ccc(Cl)cc3)nc2c1,37% (inactive)
3,COc1cc(/C=N\NC(=O)CSc2nc3ccccc3o2)ccc1O,25% (inactive)
4,O=C(N/N=C/c1c[nH]c2ccccc12)c1cc(O)cc(O)c1,8% (inactive)
5,COc1ccc(/C=C/C(=O)N2c3ccc(C)cc3-c3c(ssc3=S)C2(C)C)cc1OC,57% (active)
6,Cn1c(=O)c(Sc2ccccc2)c(Sc2ccccc2)c2ccccc21,43% (inactive)
7,CCc1cc2c(=O)n(N)c(CCC(=O)O)nc2s1,6% (inactive)
8,COc1cc(OC)cc(C(=O)Nc2ccc3oc(-c4ccc(Br)cc4)nc3c2)c1,27% (inactive)
9,O=C1/C(=C\c2ccc(-c3ccccc3[N+](=O)[O-])o2)SC(=S)N1C1CCS(=O)(=O)C1 (centres undefined),23% (inactive)
10,CCCOc1ncnc2sc3c(c12)CCCC3,12% (inactive)
11,COc1ccc(-c2nc3cc(NC(=O)COc4ccc([N+](=O)[O-])cc4)ccc3o2)cc1,55% (active)
12,CCCOc1ccc(/C=C/C(=O)Nc2ccc(S(=O)(=O)Nc3ncccn3)cc2)cc1OC,61% (active)
13,CCOC(=O)C1=C(c2ccccc2)S/C(=C2/C(=S)C(C)(C)N(C(C)=O)c3ccc(C)cc32)S1,24% (inactive)
14,CCCCOc1ccc2c(C(F)(F)F)cc(=O)oc2c1,9% (inactive)
15,COc1cc(/C=C2\SC(=S)N(c3cccc(Cl)c3)C2=O)ccc1O,38% (inactive)
16,CC1=NN(c2ccc(S(N)(=O)=O)cc2)C(=O)/C1=C\c1cccc([N+](=O)[O-])c1,12% (inactive)
17,O=C1CCCC2=C1C(c1ccccc1Cl)Nc1ccc(C(=O)c3ccccc3)cc1N2 (centres undefined),1% (inactive)
18,COc1ccc(CNC(=O)CSc2nc3ccccc3[nH]2)cc1,3% (inactive)
19,Cc1cn(C(=O)C(C)N2C(=O)c3ccccc3C2=O)c(C)n1 (centres undefined),53% (active)
20,COc1ccc(C(=O)Nc2ccc3nn(-c4ccc(F)cc4)nc3c2)cc1,0% (inactive)

row,Structure (SMILES),inhibition
1,COc1ccc2c(c1OC)C(=O)OC2Nc1cccc([N+](=O)[O-])c1 (centres undefined),1% (inactive)
2,CCOC(=O)C1=C(C)N(C)C(=O)NC1c1ccc2c(c1)OCO2 (centres undefined),7% (inactive)
3,CC1=NN(c2nc(-c3ccc(F)cc3)cs2)C(=O)/C1=C\c1ccc2c(c1)OCO2,58% (active)
4,N#C/C(=C/c1ccccc1OCc1ccccc1F)c1ccc([N+](=O)[O-])cc1,54% (active)
5,CCOc1ccc(N2C(=O)NC(=O)/C(=C\c3ccccc3)C2=O)cc1,0% (inactive)
6,CN(C)c1ccc(-c2c3cc(O)c(=O)cc-3oc3cc(O)c(O)cc23)cc1,63% (active)
7,Cc1ccc(OCCOc2ccc(Br)cc2/C=C2\SC(=S)NC2=O)c(C)c1,46% (inactive)
8,Cc1ccc(-c2n[nH]c(=S)n2/N=C/c2ccc(O)cc2)cc1,9% (inactive)
9,CCCCCCCNC1CC(=O)N(c2ccc(OCCC)cc2)C1=O (centres undefined),6% (inactive)
10,Cc1ccc(NC(=S)NC(=O)/C=C/c2ccccc2)cc1Cl,51% (active)
11,Cc1cc(/C=C2/SC(=S)NC2=O)c(C)n1-c1cccc(Cl)c1,8% (inactive)
12,O=C(CC1SC(=Nc2ccccc2)N(c2ccccc2)C1=O)Nc1ccc(F)cc1 (centres undefined),14% (inactive)
13,CCOc1ccc(C(=O)Nc2ccc3oc(-c4ccc(CC)cc4)nc3c2)cc1[N+](=O)[O-],16% (inactive)
14,O=C(CSc1nc2ccc(N3C(=O)c4ccccc4C3=O)cc2s1)c1ccc(F)cc1,43% (inactive)
15,COc1ccc(OC)c(C2NC(=S)NC(C)=C2C(=O)Nc2ccc(C)c(Cl)c2)c1 (centres undefined),15% (inactive)
16,O=C(/C=C\c1ccccc1)Nc1cccc(-c2nc3ccccc3[nH]2)c1,21% (inactive)
17,O=C(N/N=C\c1cc(Br)ccc1O)c1cnccn1,7% (inactive)
18,O=C1NC(=O)C(=Cc2cn(-c3ccccc3)nc2-c2ccc(Cl)cc2)C(=O)N1,41% (inactive)
19,Cc1cc2c(cc1C)CN(c1cccc(C(=O)N/N=C/c3ccc(O)c(O)c3)c1)C2,62% (active)
20,Cc1n[nH]c(C)c1Sc1ccc(Cl)cc1,17% (inactive)

row,Structure (SMILES),inhibition
1,CCSc1nnc(NC(=O)c2cnccn2)s1,57% (active)
2,O=C(N/N=C/c1ccc(Cl)cc1Cl)c1ccc(O)c(O)c1,57% (active)
3,COc1ccc(CC(=O)N2CCCc3ccccc32)cc1OC,5% (inactive)
4,CCOC(=O)C1=C(C)N=c2s/c(=C/c3ccc(-c4cccc(C(F)(F)F)c4)o3)c(=O)n2C1c1cccs1 (centres undefined),6% (inactive)
5,O=C(N=NC(=O)c1ccccc1O)c1ccc(-n2c(O)c3ccccc3c2O)cc1,8% (inactive)
6,O=C(N1CCN(c2c(F)c(F)c(C(F)(F)F)c(F)c2F)CC1)C12CC3CC(CC(C3)C1)C2,7% (inactive)
7,O=C(/C(=C/c1ccccc1)c1nc2ccccc2[nH]1)c1ccccc1,6% (inactive)
8,CC(=O)Oc1ccc(C(=O)Nc2cccc(C(=O)O)c2C)cc1,55% (active)
9,COc1ccc2oc(=O)c(-c3csc(Nc4ccccc4)n3)cc2c1,17% (inactive)
10,COc1cc(/C=C2\SC(=S)N(Nc3ccccc3)C2=O)cc(OC)c1OC,4% (inactive)
11,O=C1OC2C=CC(Br)=CC2C=C1C(=O)N1CCSC1c1ccc2c3c(cccc13)CC2 (centres undefined),6% (inactive)
12,O=C(N/N=C/c1ccccc1Cl)c1ccc(C(=O)N/N=C/c2ccccc2Cl)cc1,0% (inactive)
13,Cc1ccccc1NCC(=O)N/N=C\c1c(Br)cc(Br)c(O)c1Br,16% (inactive)
14,O=C(CSc1ccccc1)N/N=C/c1ccccc1O,7% (inactive)
15,O=C(COc1cc(O)c2c(=O)cc(-c3ccccc3)oc2c1)c1ccccc1,3% (inactive)
16,CCCN(CCC)CCCNC(=O)/C=N\O,6% (inactive)
17,O=C1C=CC(=O)N1c1ccc(-c2nc3ccc(N4C(=O)C=CC4=O)cc3[nH]2)cc1,14% (inactive)
18,O=C(Nc1ccc2nn(-c3cccc([N+](=O)[O-])c3)nc2c1)c1ccccc1,22% (inactive)
19,CCOC(=O)c1ccc(N2NC(=O)/C(=C/c3ccccc3O)C2=O)cc1,14% (inactive)
